{
  "source": "PubChem BioAssay AID651747",
  "about": "(Johns Hopkins Ion Channel Center, 2012)",
  "note": "Out of some 2,400 compounds screened, about 950 (40%) were called active.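 How the source made its calls: active means thallium flux ratio, averaged over three wells, more than 5 SD below the buffer control mean; inactive means the rest.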 This excerpt belongs to a sample that is enriched for actives.",
  "data": [
    {"assay": "thallium flux inhibition in non-induced cells, primary screen, counter-screen for KCNK3 inhibitor project, cell-based, non-induced KCNK3 line, FluxOR thallium, triplicate (AID 651747);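 further: host cells are CHO cells without KCNK3 induction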;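 on thallium flux ratio (lower = more inhibition): ratio is peak minus trough fluorescence over baseline then normalized to buffer controls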", "conditions": "non-induced KCNK3 parental cells, at 10 µM; active compounds read low", "values": [
      {"smiles": "CCOC(=O)C1SC2(C(F)(F)C(F)F)CC1(O)c1c(c(OC)c3occc3c1OC)O2", "note": "(stereo not drawn)", "thallium flux ratio (lower = more inhibition)": "0.16 (active)"},
      {"smiles": "CCCCCCN=C(CC)c1c(O)n(CCCC)c(=O)[nH]c1=O", "thallium flux ratio (lower = more inhibition)": "0.126 (active)"},
      {"smiles": "COc1ccccc1C1=NCc2nnc(CSC)n2-c2ccc(Cl)cc21", "thallium flux ratio (lower = more inhibition)": "inactive"}
    ]}
  ]
}
